# PubChem BioAssay
# Values joined by “and” are separate entries in the source; they are usually repeats but may differ in a detail not shown here. Equal entries are not always repeated. Records with an inconclusive call do not appear. Active and inactive are the calls of the source. Unless noted, no rule for the calls is given here.
# How the values were obtained:
# [1] = P. berghei load reduction in hepatocytes – cell-based, HepG2, luciferase luminescence, HepG2 viability, primary screen (AID 624349; in the data active = parasite load remaining mostly below about 12%, no sharp cut-off; inactive = mostly above about 10%;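 also: 100% = mean of DMSO negative control wells on the same plate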); conditions: P. berghei liver stage in HepG2, luciferase luminescence, concentration not given here; parasite load remaining: stronger effect = lower value; viability: measured here: HepG2 viability without parasites
# [2] = tested on: Hepatitis C virus NS3 helicase; assay: blockers of NS3h binding to ssDNA – biochemical, fluorescence polarization, LOPAC1280 library, primary screen (AID 687035; in the data active = inhibition above about 37%); conditions: Purified HCV NS3 helicase, Cy5-dT15 ssDNA binding fluorescence polarization; stronger effect = higher value; concentration not given here
# [3] = compounds altering Cy5-DNA-NS3h complex signal – biochemical, LOPAC1280, artefact control for HCV NS3 helicase inhibitor project (AID 687037); conditions: Cy5-DNA-NS3h complex fluorescence interference counterscreen
# [4] = tested on: Aerobactin synthetase IucA (Klebsiella pneumoniae); assay: inhibition of K. pneumoniae IucA enzyme – biochemical, Tocris library, absorbance (AID 1345561); conditions: purified IucA enzyme assay, absorbance (OD) read-out; stronger effect = lower value;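 tested at 8 µM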;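 also: 100% = enzyme without compound and 0% = no enzyme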
# [5] = viability loss in pontine glioma line – cell-based, SU-DIPG-XIII, MIPE4.0, CellTiter-Glo, qHTS, dose response (AID 1347061; cut-off not given, nearly all actives have AC50 up to about 37 µM;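 also: cells exposed to compound for 48 hours before readout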); conditions: CellTiter-Glo ATP luminescence
# [6] = viability loss in pontine glioma line – cell-based, JHH-DIPG-1, MIPE4.0, CellTiter-Glo, qHTS, dose response (AID 1347062; cut-off not given, nearly all actives have AC50 up to about 27 µM); conditions: JHH-DIPG-1 viability, CellTiter-Glo ATP luminescence
# [7] = viability loss in pontine glioma line – cell-based, SU-DIPG-IV, MIPE4.0, CellTiter-Glo, qHTS, dose response (AID 1347063; cut-off not given, nearly all actives have AC50 up to about 30 µM;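 also: compound exposure lasted 48 hours before the viability readout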); conditions: CellTiter-Glo ATP luminescence
# [8] = growth inhibition of DIPG cells – cell-based, MIPE4.0 library, CellTiter-Glo luminescence, qHTS (AID 1347066; cut-off not given, nearly all actives have AC50 up to about 30 µM;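 also: cells exposed to compound for 48 hours before readout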); conditions: SU-DIPG-VI viability, CellTiter-Glo ATP luminescence
# [9] = growth inhibition of DIPG cells – cell-based, MIPE5.0 library, qHTS (AID 1347068; cut-off not given, nearly all actives have IC50 up to about 30 µM); conditions: SU-DIPG-XXV viability
# [10] = MELAS cybrid and Rieske KO viability enhancers – cell-based, MELAS cybrids, Rieske KO mouse fibroblasts, CellTiter-Glo, primary screen (AID 1508586;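 active = mean z-score across replicates of 1.96 or higher in either the MELAS or the Rieske mutant cell line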;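 also: z relative to plate mean and SD of compound and empty wells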); conditions: low glucose
# [11] = galactose survival enhancers in mitochondrial complex I cybrids – cell-based, galactose medium, ATP luminescence, primary screen (AID 1645843;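 active = z-score of at least 1.8 in each of two replicates, scored against plate mean and spread of sample wells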;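 also: positive z means more ATP and so rescue of galactose-driven cybrid death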); conditions: complex I mutant cybrid cells, 72 h, stronger effect = higher value
# [12] = viability loss with induced miR-34 in A549 – imaging, A549 dox-inducible miR-34, nuclei and caspase counts, primary screen (AID 1347080;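 active = compounds whose cell count with miR-34 switched on is under 0.7 times the count with it off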); conditions: A549 miR-34 inducible, Hoechst nuclei count, 48 h
# [13] = viability loss in pontine glioma line – cell-based, SU-DIPG-XIII, MIPE5.0, CellTiter-Glo, qHTS, dose response (AID 1347064; cut-off not given, nearly all actives have AC50 up to about 23 µM;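 as to AC50: cells exposed to compound for 48 hours before the viability read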); conditions: CellTiter-Glo ATP luminescence
# [14] = viability loss in pontine glioma line – cell-based, SU-DIPG-XXV, MIPE5.0, CellTiter-Glo, qHTS, dose response (AID 1347065; cut-off not given, nearly all actives have AC50 up to about 26 µM;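 also: cells exposed to compound for 48 hours before ATP readout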); conditions: CellTiter-Glo ATP luminescence
# [15] = growth inhibition, single agents and combos, ICB984, cell-based, cisplatin or BGB combos, synergistic combos for chromothripsis tumors (AID 1671451); conditions: ICB984 medulloblastoma cells, drug combinations, stronger effect = higher value;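 also: cells exposed for 96 hours before readout; 0% = vehicle DMSO and 100% = killing by high DMSO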
# [16] = compounds altering HSF1 focus formation in cells – imaging, Selleck Cancer Library (AID 1347162; in the data active = plate-normalised HSF1 focus index below about 0.46); conditions: human cells, HSF1 nuclear foci imaging, at 10 µM; SSMD: measured here: HSF1 foci SSMD mean; cell count: measured here: cell number; plate-normalised HSF1 focus index: stronger effect = lower value
# [17] = JHH-DIPG-1 glioma cell viability, MIPE5.0 library, CellTiter-Glo luminescence, qHTS (AID 1347067; cut-off not given, nearly all actives have AC50 up to about 26 µM;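 also: cells exposed to compound for 48 hours before readout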); conditions: JHH-DIPG-1 glioma viability, CellTiter-Glo ATP luminescence
# [18] = MELAS cybrid survival, CellTiter-Glo 48 h, stronger effect = higher value
# [19] = Rieske KO mouse fibroblast survival, CellTiter-Glo 72 h
# [20] = stronger effect = lower value, cell number ratio, induced over uninduced
# [21] = measured here: relative caspase fold change +Dox/-Dox
# [22] = measured here: total cells with miR-34 induction, stronger effect = lower value
# [23] = measured here: total cells without miR-34 induction
smiles,measurement,setting,value
Oc1ccc(-c2nc(-c3ccc(F)cc3)c(-c3ccncc3)[nH]2)cc1,parasite load remaining,[1],28.5% (inactive)
same,viability,[1],95.1%
same,inhibition,[2],-3% (inactive)
same,fluorescence ratio (interference),[3],0.9 (inactive)
same,remaining activity,[4],114% (inactive)
same,AC50,[5],5.9 µM (active)
same,outcome,[6],inactive
same,AC50,[7],23.5 µM (active)
same,outcome,[8],inactive
same,outcome,[9],inactive
same,z-score,[10]; [18],-0.659 (inactive)
same,z-score,[10]; [19],0.329
same,z-score,[11],1.04 (inactive) and 0.455 (inactive)
CC(C)(C)/[N+]([O-])=C/c1ccc(S(=O)(=O)O)cc1S(=O)(=O)O,remaining activity,[4],104% (inactive)
same,outcome,[5],inactive
same,outcome,[6],inactive
same,outcome,[7],inactive
same,outcome,[8],inactive
same,fold change,[12]; [20],1.35 (inactive)
same,fold change,[12]; [21],1.12
same,cell count,[12]; [22],7460
same,cell count,[12]; [23],5520
same,z-score,[11],2.67 (inactive)
O=c1ncccn1[C@@H]1O[C@H](CO)[C@@H](O)[C@H]1O,remaining activity,[4],115% (inactive)
same,outcome,[13],inactive
same,outcome,[14],inactive
same,outcome,[9],inactive
same,fold change,[12]; [20],1 (inactive)
same,fold change,[12]; [21],1.17
same,cell count,[12]; [22],7460
same,cell count,[12]; [23],7440
same,z-score,[11],-0.025 (inactive)
same,inhibition,"[15]; BGB IC20 combo, at 0.005 µM",4.35%
same,inhibition,"[15]; BGB IC40 combo, at 0.005 µM",-50.2%
same,inhibition,"[15]; BGB IC40 combo, at 0.05 µM",-18%
same,inhibition,[15]; at 0.5 µM,-16.8% (inactive)
same,inhibition,"[15]; cisplatin combo, at 0.05 µM",-22.2%
same,inhibition,"[15]; cisplatin combo, at 0.5 µM",-22.8%
same,inhibition,"[15]; cisplatin combo, at 5 µM",-30.8%
same,inhibition,"[15]; measured here: 5 uM single agent, at 5 µM",-3.85%
COc1ccc(-c2oc3cc(OC)ccc3c2C(=O)c2ccc(C#N)cc2)cc1,remaining activity,[4],104% (inactive)
same,outcome,[5],inactive
same,outcome,[6],inactive
same,fold change,[12]; [20],0.933 (inactive)
same,fold change,[12]; [21],1.26
same,cell count,[12]; [22],7250
same,cell count,[12]; [23],7780
same,SSMD,[16],3.38
same,cell count,[16],6920
same,plate-normalised HSF1 focus index,[16],1.2 (inactive)
same,z-score,[11],0.755 (inactive)
Oc1ccc(Nc2nc(-c3ccc(Cl)cc3)cs2)cc1,parasite load remaining,[1],34.6% (inactive)
same,viability,[1],65.5%
same,remaining activity,[4],89% (inactive)
same,AC50,[14],5.9 µM (active)
same,fold change,[12]; [20],0.947 (inactive) and 0.904 (inactive) and 0.869 (inactive)
same,fold change,[12]; [21],0.378 and 0.549 and 1.23
same,cell count,[12]; [22],4850 and 4920 and 2840
same,cell count,[12]; [23],5120 and 5440 and 3260
same,SSMD,[16],1.25
same,cell count,[16],6680
same,plate-normalised HSF1 focus index,[16],1.08 (inactive)
same,z-score,[10]; [18],-0.306
same,z-score,[10]; [19],2.78
same,z-score,[11],-0.695 (inactive)
CN(CCOc1ccc(-c2ccc3c(c2)OCO3)cc1C(C)(C)C)CC(=O)O,remaining activity,[4],102% (inactive)
same,AC50,[17],23.5 µM (active)
same,outcome,[9],inactive
same,fold change,[12]; [20],0.865 (inactive)
same,fold change,[12]; [21],1.03
same,cell count,[12]; [22],7520
same,cell count,[12]; [23],8690
same,z-score,[11],-0.035 (inactive)
Oc1cc(O)cc(/C=C/c2ccc(O)c(O)c2)c1,inhibition,[2],-6% (inactive)
same,fluorescence ratio (interference),[3],0.9 (inactive)
same,remaining activity,[4],112% (inactive)
same,outcome,[5],inactive
same,AC50,[13],20.9 µM (active)
same,AC50,[17],16.6 µM (active)
same,outcome,[9],inactive
same,fold change,[12]; [20],1.12 (inactive) and 0.813 (inactive) and 0.863 (inactive)
same,fold change,[12]; [21],0.772 and 1.12 and 0.797
same,cell count,[12]; [22],9320 and 2290 and 7210
same,cell count,[12]; [23],8350 and 2810
same,z-score,[11],-1.24 (inactive) and -0.7 (inactive)
